Measurements reported in PubChem BioAssay (NCATS).
Several values for one entry are separate records, joined by “and”; a condition that tells them apart may be missing. Equal entries are not always repeated. Inconclusive results are not listed. Where a call stands in place of a potency, no number is given. More than one record can exist for a structure, and the calls need not agree. Activity calls are given as the source filed them. Unless noted, calls come from the whole dose curve; as a rule, active = well fitted curve in the direction sought with a large enough effect; inconclusive = small, poorly fitted or top-dose-only effect, or another doubt; inactive = no such curve, though single readings can be large; an effect the other way counts as inactive or inconclusive.

Columns and labels:
[1] = target: Cytochrome P450 2D6 (Homo sapiens) (UniProt P10635); test: Cytochrome P450 family 2 subfamily D member 6 (CYP2D6) small molecule antagonists: luciferase biochemical (cell-free) qHTS assay (AID 1645840; active = well fitted curve in the direction sought with a large enough effect in the repeat runs; an effect the other way counts as inactive or inconclusive; note: nearly all actives have a fitted effect of over 55% in size; note: potency is the fitted concentration of half-maximal effect); conditions: P450-Glo CYP2D6 enzyme, luciferin luminescence, 1 h; series mostly up to 57.4 µM
Outline: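 P450-Glo luminescent screen: recombinant CYP2D6 enzyme–proluciferin substrate mix preincubated with compound 10 min at room temperature, then NADPH regeneration added for 1 h at room temperature. Detection reagent added for 20 min; luciferin light read as relative luminescence units.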

[2] = target: Cytochrome P450 2C9 (Homo sapiens) (UniProt P11712); test: Cytochrome P450 family 2 subfamily C member 9 (CYP2C9) small molecule antagonists: luciferase biochemical (cell-free) qHTS assay (AID 1645842; active = well fitted curve in the direction sought with a large enough effect in the repeat runs; an effect the other way counts as inactive or inconclusive; note: nearly all actives have a fitted effect of over 55% in size; note: potency is the fitted concentration of half-maximal effect); conditions: P450-Glo CYP2C9 enzyme assay, luciferin luminescence; series mostly up to 57.4 µM
Outline: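 Luminescence, after 20 min with luciferin detection reagent, reflected CYP2C9 turnover during a 1 h NADPH-driven reaction at 37C. Enzyme-substrate mix contained 0.4% bovine serum albumin and was preincubated with compound 10 min at room temperature.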

[3] = Primary qHTS for inhibitors of nuclear receptor binding SET domain protein 2 (NSD2) in an isogenic RCH-ACV NSD2 p.E1099K mutant (9B) (AID 1645876); conditions: RCH-ACV NSD2 E1099K (9B) viability, CellTiter-Glo, 72 h; series mostly up to 44.9 µM; note: nearly all actives have a fitted effect of over 70% in size; note: potency is the fitted concentration of half-maximal effect
[4] = Primary qHTS for inhibitors of nuclear receptor binding SET domain protein 2 (NSD2) in an RCH-ACV wild type WT cells (2C) (AID 1645877); conditions: RCH-ACV (leukaemia line) NSD2 WT (2C) viability, CellTiter-Glo, 72 h; series mostly up to 44.9 µM; note: nearly all actives have a fitted effect of over 70% in size; note: potency is the fitted concentration of half-maximal effect
[5] = target: Cytochrome P450 3A4 (Homo sapiens) (UniProt P08684); test: Cytochrome P450 family 3 subfamily A member 4 (CYP3A4) small molecule antagonists: luciferase qHTS assay (AID 1645841; active = well fitted curve in the direction sought with a large enough effect in the repeat runs; an effect the other way counts as inactive or inconclusive; note: nearly all actives have a fitted effect of over 45% in size); conditions: P450-Glo CYP3A4 enzyme assay, luciferin luminescence; series mostly up to 57.4 µM
Outline: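 P450-Glo CYP3A4 enzyme with proluciferin substrate preincubated 10 min with compound at room temperature, then NADPH regeneration 1 h. Luciferin detection reagent added for 20 min; luminescence recorded. Ketoconazole positive control.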

[6] = target: Rap guanine nucleotide exchange factor 3 (Homo sapiens) (UniProt O95398); test: Confirmatory qHTS for antagonist of cAMP-regulated guanine nucleotide exchange factor 3 (EPAC1) (AID 1645880); conditions: EPAC1 Rap1B-BODIPY-GDP exchange, fluorescence; series mostly up to 203 µM; note: nearly all actives have a fitted effect of over 55% in size
Outline: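 Nucleotide exchange uses 100 nM EPAC1, 250 nM RAP1B-BODIPY-GDP and 50 uM GDP, with compounds in a concentration-titration series. After 5 min at room temperature, fluorescence (480 nm ex/540 nm em) is read every 5 min for 30 min. Data are normalized to control ATA and DMSO.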

[7] = target: Rap guanine nucleotide exchange factor 3 (Homo sapiens) (UniProt O95398); test: Confirmatory qHTS for agonist of cAMP-regulated guanine nucleotide exchange factor 3 (EPAC1) (AID 1645881); conditions: EPAC1 Rap1B BODIPY-GDP exchange fluorescence; series mostly up to 271 µM;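 note: EPAC1 catalysed release of BODIPY-GDP from Rap1B seen as fluorescence loss; nearly all actives have a fitted effect of over 75% in size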
[8] = target: Rap guanine nucleotide exchange factor 4 (Homo sapiens) (UniProt Q8WZA2); test: Confirmatory qHTS for agonist of cAMP-regulated guanine nucleotide exchange factor 4 (EPAC2) (AID 1645884); conditions: EPAC2 GEF activity, Rap1B-BODIPY-GDP fluorescence; series mostly up to 154 µM;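 note: nucleotide exchange releases bodipy-GDP from Rap1 and this lowers its fluorescence; nearly all actives have a fitted effect of over 65% in size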
Chain of Rap guanine nucleotide exchange factor 4 (Homo sapiens) (Q8WZA2 whole entry, looked up): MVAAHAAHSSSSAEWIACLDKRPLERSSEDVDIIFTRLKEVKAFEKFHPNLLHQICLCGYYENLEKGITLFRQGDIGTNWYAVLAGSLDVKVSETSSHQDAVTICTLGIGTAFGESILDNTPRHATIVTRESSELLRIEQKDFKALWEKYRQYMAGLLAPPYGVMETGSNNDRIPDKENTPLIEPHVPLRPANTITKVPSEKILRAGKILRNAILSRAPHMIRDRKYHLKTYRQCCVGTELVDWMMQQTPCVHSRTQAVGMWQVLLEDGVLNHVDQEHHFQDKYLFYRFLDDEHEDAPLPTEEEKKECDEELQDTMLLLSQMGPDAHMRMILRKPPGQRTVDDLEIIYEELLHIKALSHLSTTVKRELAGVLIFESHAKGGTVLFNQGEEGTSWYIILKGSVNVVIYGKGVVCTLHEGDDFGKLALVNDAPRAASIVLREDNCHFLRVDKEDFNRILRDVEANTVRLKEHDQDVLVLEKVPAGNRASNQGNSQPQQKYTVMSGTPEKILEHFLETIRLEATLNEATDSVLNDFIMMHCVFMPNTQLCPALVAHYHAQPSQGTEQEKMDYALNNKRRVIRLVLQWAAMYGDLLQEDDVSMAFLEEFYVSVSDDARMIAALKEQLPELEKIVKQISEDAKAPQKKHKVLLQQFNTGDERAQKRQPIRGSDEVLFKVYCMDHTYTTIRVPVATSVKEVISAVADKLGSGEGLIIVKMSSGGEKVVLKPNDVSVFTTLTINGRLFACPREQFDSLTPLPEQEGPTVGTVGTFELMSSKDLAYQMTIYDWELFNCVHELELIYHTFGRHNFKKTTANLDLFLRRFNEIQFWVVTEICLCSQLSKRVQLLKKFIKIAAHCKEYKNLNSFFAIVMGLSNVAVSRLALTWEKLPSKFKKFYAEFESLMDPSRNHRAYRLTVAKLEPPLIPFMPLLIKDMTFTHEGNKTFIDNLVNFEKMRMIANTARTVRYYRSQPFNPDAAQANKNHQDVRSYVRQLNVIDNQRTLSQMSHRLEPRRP

Chain of Cytochrome P450 2C9 (Homo sapiens) (P11712 whole entry, looked up): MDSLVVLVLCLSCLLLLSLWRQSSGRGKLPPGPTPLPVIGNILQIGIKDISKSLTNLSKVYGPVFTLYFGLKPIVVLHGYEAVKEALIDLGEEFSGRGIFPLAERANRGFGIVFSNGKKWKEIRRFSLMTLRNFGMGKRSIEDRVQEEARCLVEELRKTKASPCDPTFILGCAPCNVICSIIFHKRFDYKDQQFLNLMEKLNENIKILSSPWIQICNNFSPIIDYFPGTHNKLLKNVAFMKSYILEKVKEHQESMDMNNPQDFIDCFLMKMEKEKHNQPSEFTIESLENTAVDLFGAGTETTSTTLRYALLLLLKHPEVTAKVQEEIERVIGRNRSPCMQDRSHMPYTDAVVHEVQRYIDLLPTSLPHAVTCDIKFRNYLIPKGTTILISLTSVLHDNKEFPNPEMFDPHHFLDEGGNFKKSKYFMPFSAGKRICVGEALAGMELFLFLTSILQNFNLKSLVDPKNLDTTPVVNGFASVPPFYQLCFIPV
Chain of Cytochrome P450 2D6 (Homo sapiens) (P10635 whole entry, looked up): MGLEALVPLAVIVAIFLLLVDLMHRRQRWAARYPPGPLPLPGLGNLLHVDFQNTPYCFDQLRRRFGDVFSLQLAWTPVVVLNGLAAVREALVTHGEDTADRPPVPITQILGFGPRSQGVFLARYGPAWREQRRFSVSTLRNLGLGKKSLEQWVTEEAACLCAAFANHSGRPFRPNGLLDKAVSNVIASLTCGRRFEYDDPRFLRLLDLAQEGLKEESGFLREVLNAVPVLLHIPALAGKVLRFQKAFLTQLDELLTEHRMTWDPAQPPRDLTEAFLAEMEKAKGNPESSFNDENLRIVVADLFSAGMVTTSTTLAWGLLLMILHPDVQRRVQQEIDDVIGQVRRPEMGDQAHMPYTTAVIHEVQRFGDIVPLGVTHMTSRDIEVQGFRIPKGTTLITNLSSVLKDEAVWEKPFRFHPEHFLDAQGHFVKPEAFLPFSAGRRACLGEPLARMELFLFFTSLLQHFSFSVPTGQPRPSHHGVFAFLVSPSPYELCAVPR
Chain of Rap guanine nucleotide exchange factor 3 (Homo sapiens) (O95398 whole entry, looked up): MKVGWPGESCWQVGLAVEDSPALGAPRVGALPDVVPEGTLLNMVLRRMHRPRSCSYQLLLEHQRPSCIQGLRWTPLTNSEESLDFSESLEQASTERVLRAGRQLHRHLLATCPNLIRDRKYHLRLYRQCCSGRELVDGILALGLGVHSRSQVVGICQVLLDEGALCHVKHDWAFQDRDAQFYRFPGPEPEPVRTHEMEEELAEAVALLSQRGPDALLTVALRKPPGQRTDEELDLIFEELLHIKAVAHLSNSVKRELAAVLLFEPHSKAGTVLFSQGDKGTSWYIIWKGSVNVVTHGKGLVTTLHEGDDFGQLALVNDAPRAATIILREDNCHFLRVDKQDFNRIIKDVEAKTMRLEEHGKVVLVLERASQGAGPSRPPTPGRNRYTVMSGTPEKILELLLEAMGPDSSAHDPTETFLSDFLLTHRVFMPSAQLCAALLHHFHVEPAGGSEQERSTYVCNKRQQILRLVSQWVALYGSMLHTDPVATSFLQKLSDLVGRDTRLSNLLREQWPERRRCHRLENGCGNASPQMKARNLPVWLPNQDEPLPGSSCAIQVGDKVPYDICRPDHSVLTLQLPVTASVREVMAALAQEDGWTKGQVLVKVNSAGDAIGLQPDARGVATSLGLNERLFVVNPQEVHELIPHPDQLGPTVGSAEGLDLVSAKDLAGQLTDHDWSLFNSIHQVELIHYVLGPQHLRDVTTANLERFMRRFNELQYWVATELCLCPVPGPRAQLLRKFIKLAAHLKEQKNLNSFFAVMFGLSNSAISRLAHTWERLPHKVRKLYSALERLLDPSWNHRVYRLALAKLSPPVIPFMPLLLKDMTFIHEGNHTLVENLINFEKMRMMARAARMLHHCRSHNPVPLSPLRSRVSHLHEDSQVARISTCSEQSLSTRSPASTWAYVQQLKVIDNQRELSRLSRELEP
Chain of Cytochrome P450 3A4 (Homo sapiens) (P08684 whole entry, looked up): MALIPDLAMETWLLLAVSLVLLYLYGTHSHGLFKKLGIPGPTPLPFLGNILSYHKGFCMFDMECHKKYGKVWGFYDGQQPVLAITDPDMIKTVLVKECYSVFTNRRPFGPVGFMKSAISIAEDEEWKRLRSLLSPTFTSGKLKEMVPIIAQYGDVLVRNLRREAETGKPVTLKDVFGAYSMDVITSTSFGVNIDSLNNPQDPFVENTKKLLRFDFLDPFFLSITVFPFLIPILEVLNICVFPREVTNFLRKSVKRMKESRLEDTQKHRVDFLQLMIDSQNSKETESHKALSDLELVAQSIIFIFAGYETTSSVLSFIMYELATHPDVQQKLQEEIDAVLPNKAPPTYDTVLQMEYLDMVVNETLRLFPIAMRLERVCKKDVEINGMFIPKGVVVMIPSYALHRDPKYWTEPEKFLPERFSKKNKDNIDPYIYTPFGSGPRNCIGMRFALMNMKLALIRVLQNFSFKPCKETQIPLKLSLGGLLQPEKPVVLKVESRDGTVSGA

With `CCCCCN(CCCOC)C(=O)C(CCC(=O)O)NC(=O)c1ccc(Cl)c(Cl)c1` (stereo unspecified) the Potency [1] was “inactive”, the Potency [2] was 19.5 µM (active) and the Potency [3] was “inactive”. For the same compound, the Potency [4] was “inactive”.
With `CNC(=O)c1c(I)c(NC(C)=O)c(I)c(C(=O)O)c1I` the Potency [1] was “inactive”, the Potency [2] was “inactive” and the Potency [3] was “inactive”. The Potency [4] was “inactive”.
In the case of `O=C(CO)[C@@H](O)[C@H](O)[C@@H](O)CO`, the Potency [1] is reported as “inactive”, the Potency [2] is reported as “inactive” and the Potency [3] is reported as “inactive”. For the same compound, the Potency [4] was “inactive”.
In the case of `CCCCCC(=O)O[C@]1(C(C)=O)CC[C@H]2[C@@H]3CCC4=CC(=O)CC[C@]4(C)[C@H]3CC[C@@]21C`, the Potency [1] is reported as 13.8 µM (active), the Potency [2] is reported as 4.9 µM (active) and the Potency [4] is reported as 10.6 µM (active).
In the case of `CC(=O)c1ccc(O)c(C(N)=O)c1`, the Potency [1] is reported as “inactive”, the Potency [2] is reported as “inactive” and the Potency [3] is reported as “inactive”. For the same compound, the Potency [4] was “inactive”.
In the case of `O=C(Oc1ccccc1)c1cccc(C(=O)Oc2ccccc2)c1`, the Potency [1] is reported as 30.7 µM (active), the Potency [2] is reported as 6.48 µM (active) and the Potency [3] is reported as “inactive”. For the same compound, the Potency [4] was “inactive”.
In the case of `CCCCCOc1ccc(C2SC(=O)NC2=O)cc1OCC` (stereo unspecified), the Potency [1] is reported as “inactive”, the Potency [2] is reported as 7.76 µM (active) and the Potency [4] is reported as “inactive”.
In the case of `CCN(CC)C(=O)C1CN2CCc3cc(OC)c(OC)cc3C2CC1OC(C)=O` (stereo unspecified), the Potency [1] is reported as “inactive”, the Potency [2] is reported as “inactive” and the Potency [3] is reported as “inactive”. For the same compound, the Potency [4] was “inactive”.
For `Nc1c(I)cc(I)c(C(=O)N(CCC(=O)O)c2ccccc2)c1I`, the Potency [1] was “inactive”, the Potency [3] was “inactive” and the Potency [4] was “inactive”.
With `CCCc1ccc(OCC(=O)N2CCN(C(=O)COc3ccc(CCC)cc3OC)CC2)c(OC)c1` the Potency [1] was “inactive”, the Potency [3] was “inactive” and the Potency [4] was “inactive”.
For `CC(C)C(C)(C)C(C)(C)C(C)(C)S`, the Potency [1] was “inactive” and the Potency [3] was “inactive”.
For `Cc1cc(OCCOCC[N+](C)(C)Cc2ccccc2)ccc1C(C)(C)CC(C)(C)C`, the Potency [1] was 7.76 µM (active) and the Potency [3] was 1.19 µM (active).
In the case of `CC(C)(C)c1nnc(NS(=O)(=O)c2ccccc2)s1`, the Potency [1] is reported as “inactive”, the Potency [3] is reported as “inactive” and the Potency [4] is reported as “inactive”.
In the case of `Cc1ccc(-c2ccccc2C#N)cc1`, the Potency [1] is reported as “inactive” and the Potency [3] is reported as “inactive”.
For `OCc1cccnc1`, the Potency [5] was “inactive”, the Potency [2] was “inactive” and the Potency [3] was “inactive”. The Potency [4] was “inactive”.
For `Nc1nnnn1-c1ccccc1`, the Potency [1] was “inactive”, the Potency [3] was “inactive” and the Potency [4] was “inactive”.
In the case of `OC1(c2ccc(Cl)cc2)CCNCC1`, the Potency [1] is reported as 15.5 µM (active), the Potency [3] is reported as “inactive” and the Potency [4] is reported as “inactive”.
With `O=C(O)Cc1ccccc1Oc1ccc(Cl)cc1Cl` the Potency [1] was “inactive”, the Potency [3] was “inactive” and the Potency [4] was “inactive”.
With `Cc1onc(-c2c(Cl)cccc2Cl)c1C(=O)Cl` the Potency [1] was “inactive”, the Potency [3] was “inactive” and the Potency [4] was “inactive”.
With `CCOC(=O)Cn1cccc1-c1nc(-c2ccc(OC)cc2)c(-c2ccc(OC)cc2)s1` the Potency [1] was “inactive” and the Potency [4] was “inactive”.
In the case of `CN(C(=O)C(Cl)Cl)c1ccc(OC(=O)c2ccco2)cc1`, the Potency [1] is reported as “inactive” and the Potency [3] is reported as “inactive”.
With `COc1c(C)c2c(c(O)c1C/C=C(\C)CCC(=O)OCCN1CCOCC1)C(=O)OC2` the Potency [1] was 13.8 µM (active) and the Potency [3] was 473 nM (active) and 525 nM (active).
In the case of `CCOC(=O)Oc1ccc(CCNC(=O)[C@H](CCSC)NC(C)=O)cc1OC(=O)OCC`, the Potency [1] is reported as “inactive”, the Potency [3] is reported as “inactive” and the Potency [4] is reported as “inactive”.
For `CC(=O)OCC(=O)[C@@]1(O)CCC2C3CCC4=CC(=O)CC[C@]4(C)C3[C@@H](O)C[C@@]21C` (stereo partly specified), the Potency [1] was “inactive”, the Potency [3] was “inactive” and the Potency [4] was 0.15 µM (active).
With `Nc1c[n+](N2CCOCC2)no1` the Potency [1] was “inactive”, the Potency [3] was “inactive” and the Potency [4] was “inactive”.
For `Clc1ccc2c(c1)Nc1ccccc1S2`, the Potency [1] was “inactive”, the Potency [3] was “inactive” and the Potency [4] was “inactive”.
With `CC(=O)/C=C/C=C1/C2CCC(C2)C1(C)C` (stereo unspecified) the Potency [1] was 17.4 µM (active), the Potency [3] was “inactive” and the Potency [4] was “inactive”.
For `O=C1NCCN1CCN1CCC(c2cn(-c3ccc(F)cc3)c3ccc(Cl)cc23)CC1`, the Potency [1] was 1.55 µM (active), the Potency [3] was 3.76 µM (active) and the Potency [4] was 2.11 µM (active).
With `CC(=O)[C@H]1CC[C@H]2[C@@H]3C=CC4=CC(=O)CC[C@@]4(C)[C@@H]3CC[C@]12C` the Potency [1] was 15.5 µM (active), the Potency [3] was 13.3 µM (active) and inactive and the Potency [4] was 23.7 µM (active) and inactive.
For `C[C@H]1C[C@H](O)c2ccsc2S1(=O)=O`, the Potency [1] was “inactive”, the Potency [2] was “inactive” and the Potency [4] was “inactive”.
For `CC(C)NCCCC1(C(N)=O)c2ccccc2-c2ccccc21`, the Potency [1] was 3.89 µM (active), the Potency [3] was “inactive” and the Potency [4] was “inactive”.
With `CC(C)(c1ccc(O)cc1)c1ccc(O)cc1` the Potency [1] was 43.9 µM (active), the Potency [2] was 27.2 µM (active) and the Potency [6] was “inactive”. The Potency [7] was “inactive” and the Potency [8] was “inactive”.
With `CC1c2ccccc2CN1NC(=O)c1ccc(Cl)c(S(N)(=O)=O)c1` (stereo unspecified) the Potency [5] was “inactive”, the Potency [2] was “inactive” and the Potency [3] was “inactive”. The Potency [4] was “inactive”.
For `COC(=O)[C@H]1[C@H]2C[C@@H]3c4[nH]c5cc(OC)ccc5c4CCN3C[C@H]2C[C@@H](OC(=O)/C=C/c2ccc(O)c(OC)c2)[C@@H]1OC`, the Potency [1] was “inactive”, the Potency [3] was 4.73 µM (active) and the Potency [4] was 4.73 µM (active).
